# Screening data (PubChem)
# Polio RdRp inh – poliovirus RNA polymerase inhibition; poliovirus polymerase elongation, fluorescence polarization; stronger effect = lower value; % elongation, % (compound at 16.7 µg/mL); 0.66% of 150,000 active; AID 588519; in the data active = % elongation below about 90%
# Mtb MenB inh – blocks the Mycobacterium tuberculosis MenB enzyme; P9WNP5; MenB enzyme assay, absorbance read-out; inhibition, % (concentration not given with the values); 0.43% of 100,000 active; AID 540299; in the data active = inhibition above about 21%, passing the limit was not always enough
# Mtb MbtI inh – MbtI salicylate synthase inhibition; purified MbtI enzyme, fluorescence intensity read-out; P9WFX0; AID 493033; 0.89% of 100,000 active; inhibition, % (no concentration beside the values); in the data active = inhibition mostly above about 56%, no sharp cut-off; inactive = mostly below about 77%
# Target sequence (P9WFX0 whole entry, looked up): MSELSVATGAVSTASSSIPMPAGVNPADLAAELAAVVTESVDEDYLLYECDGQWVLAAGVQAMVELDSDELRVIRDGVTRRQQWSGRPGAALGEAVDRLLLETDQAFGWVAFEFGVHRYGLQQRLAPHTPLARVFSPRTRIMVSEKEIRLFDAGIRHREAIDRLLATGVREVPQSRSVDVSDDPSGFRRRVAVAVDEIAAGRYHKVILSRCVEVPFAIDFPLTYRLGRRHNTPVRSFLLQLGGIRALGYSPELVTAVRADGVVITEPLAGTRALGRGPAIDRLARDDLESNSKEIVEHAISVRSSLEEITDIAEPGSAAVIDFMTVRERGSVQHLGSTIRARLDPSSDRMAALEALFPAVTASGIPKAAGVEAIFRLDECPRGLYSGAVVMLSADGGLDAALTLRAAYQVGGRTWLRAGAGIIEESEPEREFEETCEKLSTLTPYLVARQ
# AID504770 – E. coli YBA685 growth inhibition, screen for V. cholerae RctB inhibitors. E. coli YBA685 rctB-dependent plasmid, OD600 growth, 3 h; stronger effect = lower value. z-score (test concentration not listed). 0.27% of 130,000 active. AID 504770; in the data active = z-score below about -2, passing the limit was not always enough
# Active calls of the source: *; . = no result given; ! = not active in a repeat. The list is not random: actives were taken first. Their share in the collection is about 1.4%.
SMILES,Polio RdRp inh,Mtb MenB inh,Mtb MbtI inh,AID504770
O=C(CSc1nncn1-c1ccccc1)NC1CC1,104,1,-4,0.1
CCc1cccc(NC(=O)c2ccccn2)c1,101,11,2,0.6
C=CCN(CC=C)Cn1c(=S)oc2ccc(S(=O)(=O)Nc3ccc(OC)cc3)cc21,93,-23,85*,0.05
O=C(Nc1cc(C(F)(F)F)cc(C(F)(F)F)c1)C(=S)NCCNc1cccc2ccccc12,71*,-8,.,0.25
O=C(c1csc2c1CCCC2)N1CCN(S(=O)(=O)c2cccs2)CC1,101,-27,-9,-0.7
O=C(COc1ccc(Cl)cc1Cl)NO,.,.,.,-5.4*
COc1cc(C(=O)OCC(=O)NC2C3CC4CC(C3)CC2C4)cc2c1OCCO2 (configuration not stated),106,-2,-2,-0.4
Cc1csc2ncnc(N3CCN(C(=S)NCC4CC4)CC3)c12,88*,-5,36,-0.65
COc1ccc([C@H]2[C@@H](C(=O)O)c3ccccc3C(=O)N2Cc2ccc3c(c2)OCO3)cc1,38*,6,4,0
O=C(Nc1ccc(-c2nc3cc(Cl)ccc3o2)cc1)c1cc2ccccc2o1,49*,.,.,.
O=C1c2ccccc2C(=O)N1CC(F)(F)F,105,-5,.,-0.4
Cn1c(CCC(=O)NCc2ccc(F)cc2)nc2cc(S(=O)(=O)N3CCCCC3)ccc21,.,-3,18,0.35
O=C(/C=c1\[nH]c(=O)/c(=C\c2ccsc2)s1)c1ccco1,143,-195,98*,-0.15
O=C(c1cccc(S(=O)(=O)NC2CC2)c1)N1CCN(c2ncccn2)CC1,94,-8,14,-0.4
CC1CC(NC2=NCCS2)CC(C)(C)C1 (configuration not stated),.,.,.,1.2
O=C(NC1(O)C(=O)c2ccccc2C1=O)c1cnn(-c2ccccc2)c1C(F)(F)F,48*,-2,-11,-1.4
CC(C)Cn1c(=S)[nH]c2cc(Cl)ccc21,78*,-27,85*,-0.55
O=c1[nH]cc(NCCO)c(=O)[nH]1,.,.,-6,0.65
COc1cc2cc3c4c(cc(OC)c(OC)c4c2cc1OC)CCN3C,18*,1,.,0
O=c1/c(=C/c2ccc(Br)cc2)sc2nncn12,97,33*,15,0.8
COc1ccc(CCC(O)C2(O)CCCCC2)cc1 (configuration not stated),101,-18,.,1.8
Cc1cc(C)n2c(Nc3c(C)cccc3C)c(-c3ccc(C)o3)nc2n1,99,-44,26,-0.4
COc1cccc(-c2csc(-c3c(N)c(C(=O)c4ccc5c(c4)OCO5)n4ccccc34)n2)c1,76*,.,.,.
S=c1[nH]cc2ccccn12,113,-20,59,0.85
CCN(CC(=O)Nc1ccc2c(c1)OCCO2)C(=O)/C=C/c1ccco1,.,-3,20,-0.75
SMILES,Polio RdRp inh,Mtb MenB inh,Mtb MbtI inh,AID504770
CC(C)N(C(=O)Cn1c(-c2cccnc2)ccc(C#N)c1=O)C(C)C,99,-21,13,-2.5
CN1CCN(CCNc2nc(-c3ccccc3F)no2)CC1,99,-1,-8,-0.5
CCNS(=O)(=O)c1ccc(-c2cc(C(=O)OCC)no2)s1,100,-18,70,0.15
CCN(CC)CCOC(=O)c1ccc(NC(=O)c2cc3cc(OC)ccc3oc2=O)cc1,102,.,.,.
CCC(=O)NC(=S)c1c(C)nc2sccn12,57*,-222,15,-0.65
O=C(Cc1nc2ccccc2[nH]1)c1ccccc1,98,.,7,1
C(=N\c1nccs1)/c1cccc2c1OCOC2,104,-38,.,2.2
COCCOc1ccc(C(F)(F)F)cc1Nc1nc2ccccc2o1,87*,-53,18,-0.4
O=S(=O)(c1ccc(Cl)cc1)N(O)c1ccc(Cl)cc1,97,19,88*,-1.5
N#CSc1cnc(NC2CCCCC2)s1,94,-178,74*,-0.4
CCC(C(=O)N1CCN(c2ccccc2)CC1)n1nc(C)c2sc3ccccc3c2c1=O (configuration not stated),90*,.,.,.
O=C1c2ccccc2CC1Sc1nnc(-c2ccco2)c(-c2ccco2)n1 (configuration not stated),99,5,97*,0.9
O=C(COC(=O)CCc1c[nH]c2ccccc12)Nc1cccc2nsnc12,100,-34,-10,-0.65
COc1ccccc1Oc1ccc(S(=O)(=O)NCc2ccco2)cc1,.,.,.,-0.45
Cc1ccc(N2C(=O)/C(=C\c3ccc4c(c3)OCO4)N=C2SCC(=O)NCC2CCCO2)cc1 (configuration not stated),101,-180,-30,-0.55
CCN(CC)S(=O)(=O)c1ccc(Cl)c(C(=O)OC)c1,102,-16,-14,1.8
Cc1nc2ccccc2c2oc(C(=O)NCCN3CCCCCC3)cc12,.,.,.,-0.3
CCN(CC1COc2ccccc2O1)C(=O)c1ccc2c(c1)SC1=NS(=O)(=O)CCN12 (configuration not stated),84*,-33,7,1.2
S=c1[nH]nc(Nc2ccccc2)n1-c1ccccc1,97,-21,58*,-0.15
COc1ccc(F)cc1S(=O)(=O)Nc1cccc(-c2ccc(N3CCCCCC3)nn2)c1,110,.,.,.
CCCCCCNc1nc(Nc2ccc(I)cc2)nc(OC)n1,99,-60,-2,-1.1
COCCCNC(=O)CCC(=O)NNc1nc2ccccc2c2nc(C)nn12,24*,.,.,.
COc1ccc(C/C(N)=N/O)cc1OC,101,21*,1,-0.25
Cc1cccc2nc(=S)n(C(=O)c3ccc(F)cc3)n12,74*,0,.,-0.05
CCOC(=O)N1CCC(NC(=O)c2oc3ccc4c(c3c2C)C(O)CC(C)(C)O4)CC1 (configuration not stated),103,-25,87,0.45
SMILES,Polio RdRp inh,Mtb MenB inh,Mtb MbtI inh,AID504770
CN1CCN(C(c2ccccn2)c2c(-c3ccccc3)n(O)c3ccccc23)CC1 (configuration not stated),88*,-9,22,-0.15
CCOc1ccccc1N(C)C(=O)c1cn(CC(C)C)c(=O)c2cc(OC)c(OC)cc12,99,-12,6,-0.65
O=C(COc1ccc2c(c1)CCC2)N(Cc1cccnc1)c1ccc2c(c1)OCO2,117,-26,3,0
Cc1[nH]c(=S)sc1CC(=O)N(C)Cc1ccccc1Cl,104,-12,76*,0.6
CCCn1c(=O)n(Cc2c(C)noc2C)c(=O)c2c1nc(C(F)(F)F)n2CCOC,97,5,-7,-0.3
O=C1CSC(=S)N1Nc1ccccc1,105,-59,76*,-4
COC(=O)c1nn(-c2ccccc2)c(=O)c2c(N)sc(C)c12,73*,-13,76*,-0.7
NC(=S)NNc1ccc(Cl)c(Cl)c1,95,-15,95*,-0.85
CCOC(=O)c1c(N2C(=O)C=CC2=O)sc(C)c1-c1ccccc1,108,-14,77*,-0.45
CC1=CC(C)(C)N=C(Nc2nc(C)c3cc(C)cc(C)c3n2)N1,76*,-20,.,-0.9
C=CCn1c(SCc2ccccc2C#N)nc2scc(-c3cccs3)c2c1=O,97,13,1,-0.15
COc1cc(NC(=O)CS)cc(OC)c1,99,-107,90*,-0.2
CCOC(=O)c1ccc(-n2c(N)c(C(=O)NCC3CCCO3)sc2=S)cc1 (configuration not stated),96,-13,92*,-0.6
CC(C)(C)c1nnc2n1N=C(c1ccc(Br)s1)CS2,114,-3,-12,-0.5
O=C1NC(=O)C(c2ccccc2)N1 (configuration not stated),106,-2,-3,-1.1
CN(C)S(=O)(=O)c1ccc(S(=O)(=O)N(CC(=O)Nc2ccccc2)C2CC2)cc1,102,-25,-7,1
